In ChEMBL document CHEMBL5606460, “ASAP - DENV-2 NS2B-NS3 protease fluorescence single point” (2024) one finds inhibition data, which are given here for 22 compounds.

In all, about 2,000 compounds went through this assay and about 110 (5.5%) showed an effect of 50% or more. The full list was thinned out, with strong results kept by preference.

The test has as its target Genome polyprotein (dengue virus type 2) (UniProt P29990).
[1] abbreviates: Thailand/16681/1984, Concentration 25.0 uM, Number of replicates 1.0.

Regarding `O=C(c1cc(Cl)ccc1NS(=O)(=O)c1ccc(Oc2ccccc2Cl)cc1)N1CCC[C@@H]1CO`, the inhibition (as a rule, the change of the read-out against control, counted positive when it falls) amounted to 17.2% (Thailand/16681/1984, Concentration 49.5 uM, Number of replicates 2.0, Standard deviation 0.383564644131335 %); 85.5% (Thailand/16681/1984, Concentration 99.01 uM, Number of replicates 2.0, Standard deviation 0.18466388793957156 %); 93.6% (Thailand/16681/1984, Concentration 198.0 uM, Number of replicates 2.0, Standard deviation 0.022248141217142654 %).
`CNC(=O)[C@H]1CCCN(S(=O)(=O)c2ccc(Oc3ccccc3Cl)cc2)C1`: the inhibition was -1.55% (Thailand/16681/1984, Concentration 49.5 uM, Number of replicates 2.0, Standard deviation 1.3425926640552597 %); 0.94% (Thailand/16681/1984, Concentration 99.01 uM, Number of replicates 2.0, Standard deviation 1.1232771440198652 %); 2.72% (Thailand/16681/1984, Concentration 198.0 uM, Number of replicates 2.0, Standard deviation 1.8999403128335026 %).
As to `CNC(=O)[C@H]1CCN(S(=O)(=O)c2ccc(Oc3ccccc3Cl)cc2)C1`, the inhibition reads like this: (Thailand/16681/1984, Concentration 49.5 uM, Number of replicates 2.0, Standard deviation 0.2326651022960228 %) -2.7%; (Thailand/16681/1984, Concentration 99.01 uM, Number of replicates 2.0, Standard deviation 1.0727392899756494 %) -1.81%; (Thailand/16681/1984, Concentration 198.0 uM, Number of replicates 2.0, Standard deviation 0.8124211767562954 %) 0.204%.
Turning to `CNC(=O)C[C@H]1CCCN1S(=O)(=O)c1ccc(Oc2ccccc2Cl)cc1`, the inhibition (Thailand/16681/1984, Concentration 49.5 uM, Number of replicates 2.0, Standard deviation 0.32757728686835763 %) was -0.145%; the inhibition (Thailand/16681/1984, Concentration 99.01 uM, Number of replicates 2.0, Standard deviation 1.5700018436077314 %) turned out to be 1.46%; the inhibition (Thailand/16681/1984, Concentration 198.0 uM, Number of replicates 2.0, Standard deviation 0.26515981673573996 %) worked out at 3.55%.
Consider `CNC(=O)C[C@H]1CCCCN1S(=O)(=O)c1ccc(Oc2ccccc2Cl)cc1`, for which the inhibition runs as follows: (Thailand/16681/1984, Concentration 49.5 uM, Number of replicates 2.0, Standard deviation 0.6403061336392061 %) -1.92%; (Thailand/16681/1984, Concentration 99.01 uM, Number of replicates 2.0, Standard deviation 0.5926288072768489 %) -0.478%; (Thailand/16681/1984, Concentration 198.0 uM, Number of replicates 2.0, Standard deviation 0.4290957159902598 %) 1.47%.
Consider `CC[C@H]1CCN(C(=O)c2cc(Cl)ccc2NS(=O)(=O)c2ccc(Oc3ccccc3Cl)cc2)C1`, for which the inhibition is, setting by setting: (Thailand/16681/1984, Concentration 49.5 uM, Number of replicates 2.0, Standard deviation 0.47789805764320614 %) 46.7%; (Thailand/16681/1984, Concentration 99.01 uM, Number of replicates 2.0, Standard deviation 0.11836183761011393 %) 61.8%; (Thailand/16681/1984, Concentration 198.0 uM, Number of replicates 2.0, Standard deviation 0.034704726588234404 %) 73.4%.
For the compound `O=C(c1cc(Cl)ccc1NS(=O)(=O)c1ccc(Oc2ccccc2Cl)cc1)N1CC[C@H](CO)C1`, the inhibition (Thailand/16681/1984, Concentration 49.5 uM, Number of replicates 2.0, Standard deviation 1.1631525408138252 %) is 2.87%; the inhibition (Thailand/16681/1984, Concentration 99.01 uM, Number of replicates 2.0, Standard deviation 1.2459174873464263 %) stood at 43.6%; the inhibition (Thailand/16681/1984, Concentration 198.0 uM, Number of replicates 2.0, Standard deviation 0.07742612093802895 %) was determined as 97.8%.
Consider `O=Cc1ccc(N2CCC(C(=O)Nc3c(F)cc(F)cc3[N+](=O)[O-])CC2)cc1`, for which, under setting [1], the inhibition came to 15.2%.
In the case of `Cc1cc(C(N)=O)c2cccc(Cl)c2n1`, the inhibition is -2.36% (Thailand/16681/1984, Concentration 49.95 uM, Number of replicates 2.0, Standard deviation 7.126306314460823 %) and 0.295% (Thailand/16681/1984, Concentration 99.9 uM, Number of replicates 2.0, Standard deviation 6.288884680839078 %).
Turning to `O=Cc1ccc(N2CCC(C(=O)N3CCN(C(=O)OCc4ccccc4)CC3)CC2)cc1`, the inhibition under setting [1] came to 11.5%.
On to `CC(C)COc1ccc(CNC(=O)C2CCN(c3ccc(C=O)cc3)CC2)cc1`, for which the inhibition under setting [1] was found to be 2.46%.
As for `COC(=O)c1c[nH]c(-c2ccccc2C(=O)Nc2cnn(C)c2)c1`, the inhibition (Thailand/16681/1984, Concentration 49.5 uM, Number of replicates 2.0, Standard deviation 4.6959836114984075 %) is -3.99%; the inhibition (Thailand/16681/1984, Concentration 99.01 uM, Number of replicates 2.0, Standard deviation 3.634509710514387 %) is -4.57%; the inhibition (Thailand/16681/1984, Concentration 198.0 uM, Number of replicates 2.0, Standard deviation 4.5675250537856 %) is -3.67%.
`CCCN(C[C@H](O)COc1ccccc1C(=O)CCc1ccccc1)C(=O)C1CCN(c2ccc(C=O)cc2)CC1`: the inhibition under setting [1] was 15.7%.
Turning to `Cc1cc(CO)c2cccc(Cc3ccccc3C(=O)N3CCC(CN)CC3)c2n1`, the inhibition runs as follows: (Thailand/16681/1984, Concentration 49.95 uM, Number of replicates 2.0, Standard deviation 7.669453256982897 %) 67%; (Thailand/16681/1984, Concentration 99.9 uM, Number of replicates 2.0, Standard deviation 4.997502207892192 %) 86.3%.
As to `Cc1cc(CO)c2cccc(Cc3ccccc3C(=O)N3CCC(C(=O)O)CC3)c2n1`, the inhibition reads like this: (Thailand/16681/1984, Concentration 49.95 uM, Number of replicates 2.0, Standard deviation 0.622352552136526 %) 0.457%; (Thailand/16681/1984, Concentration 99.9 uM, Number of replicates 2.0, Standard deviation 0.7955477281018075 %) 4.68%.
With `Cc1cc(CO)c2cccc(Cc3ccccc3C(=O)N3CC[C@@H](CO)C3)c2n1`, the inhibition is, setting by setting: (Thailand/16681/1984, Concentration 49.95 uM, Number of replicates 2.0, Standard deviation 0.1537915321395842 %) -0.863%; (Thailand/16681/1984, Concentration 99.9 uM, Number of replicates 2.0, Standard deviation 0.5490500301245094 %) 3.93%.
Consider `Cc1cc(CO)c2cccc(Cc3cccc(C(=O)N4CCC(C(=O)O)CC4)c3)c2n1`, for which the inhibition by setting is: (Thailand/16681/1984, Concentration 49.95 uM, Number of replicates 2.0, Standard deviation 0.11067239798039237 %) -0.531%; (Thailand/16681/1984, Concentration 99.9 uM, Number of replicates 2.0, Standard deviation 0.04599367566818035 %) 2.3%.
As for `Cc1cc(CO)c2cccc(Cc3cccc(C(=O)N4CC[C@@H](CO)C4)c3)c2n1`, the inhibition (Thailand/16681/1984, Concentration 49.95 uM, Number of replicates 2.0, Standard deviation 1.5846275376108605 %) was found to be 1.42% and the inhibition (Thailand/16681/1984, Concentration 99.9 uM, Number of replicates 2.0, Standard deviation 0.9371220268229934 %) stood at 23.4%.
Regarding `Cc1cc(CO)c2cccc(Cc3cccc(C(=O)N4CCC(CN)CC4)c3)c2n1`, the inhibition by setting is: (Thailand/16681/1984, Concentration 49.95 uM, Number of replicates 2.0, Standard deviation 0.03521723226612688 %) 98.6%; (Thailand/16681/1984, Concentration 99.9 uM, Number of replicates 2.0, Standard deviation 0.007908771829372243 %) 98.5%.
In the case of `O=Cc1ccc(N2CCC(C(=O)NC3CN(C(c4ccccc4)c4ccccc4)C3)CC2)cc1`, the inhibition under setting [1] stood at 2.62%.
Regarding `CC(C)N(C[C@H](O)COc1ccc(CC(N)=O)cc1)C(=O)C1CCN(c2ccc(C=O)cc2)CC1`, the inhibition under setting [1] was determined as 13.4%.
For `Cc1ccc(S(N)(=O)=O)c(NCc2ccc(N3CCN(C)CC3)cc2)c1`, the inhibition was -0.337% (Thailand/16681/1984, Concentration 49.5 uM, Number of replicates 2.0, Standard deviation 0.9591550294519122 %); 1.24% (Thailand/16681/1984, Concentration 99.01 uM, Number of replicates 2.0, Standard deviation 0.6629248720953049 %); 1.03% (Thailand/16681/1984, Concentration 198.0 uM, Number of replicates 2.0, Standard deviation 0.09920698004573132 %).
